Sampled rows, rich in hits. Any-hit rate of the full collection: about 2.7%.
A549 viability = A549 cytotoxicity, counter-screen for Nrf2 inhibitors | A549 ARE-Fluc cells, CellTiter-Fluor viability, 18-24 h | Potency, µM (doses to about 46 µM), without a hit: at the highest dose activity change, negative = cytotoxicity, hits mostly inhibitors | 390,000 tested, 0.16% active | AID 504648; also: potency is read from the fitted curve at half-maximal effect; % is scaled to controls: 0 for no effect and ±100 for the full control effect
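A549 ARE-Fluc cells in 5% FBS OPTI-MEM, 5000 cells/well, rested 2 h then exposed to compounds in concentration-response for 18-24 h at 37 °C. Viability by CellTiter-Fluor fluorescence (Ex 405/Em 525) after 30 min; luciferase luminescence (BugLite, 15 min, RT) read afterwards.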
LDHA block = blocks human lactate dehydrogenase A | purified LDHA, NADH/diaphorase-resazurin fluorescence; active compounds read low | AID 1347041 | activity change, % (values are at about 110 or 230 µM) | 480,000 tested, 0.15% active | P00338; in the data active = activity change below about -30%; inconclusive = mostly about -25% to -30%;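 also: plate controls were DMSO wells for no effect and wells without enzyme for full effect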
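Human LDH5 (2 nM) was incubated with 0.06 mM NADH and 0.2 mM pyruvate for 5 min at room temperature in Tris pH 7.4. Remaining NADH was coupled through diaphorase/resazurin, and resorufin fluorescence was read at 0 and 20 min.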
Nrf2 inh = inhibitors of Nrf2 signaling; 360,000 tested, 2.1% active; A549 ARE-Fluc reporter, luciferase luminescence, 18-24 h; Potency, µM (series often up to 46 µM), for inactives: at the highest dose activity change, negative = inhibition, usual class: inhibitors; also: potency is read from the fitted curve at half-maximal effect; % is scaled to controls: 0 for no effect and ±100 for the full control effect; nearly all actives have a fitted effect of over 60% in size
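Concentration-response testing used A549 ARE_Fluc cells at 5000 cells/well. Following an 18-24 h compound incubation, viability was read by fluorescence (Ex 405/Em 525) and luciferase output by luminescence.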
ERG-DNA inh = ERG Ets/DNA interaction inhibition; P11308; fluorescence polarization, His-ERG Ets domain / labelled DNA; Potency, µM (highest dose often 76.9 µM), for inactives: top-dose FP activity, negative = inhibition, most hits filed as inhibitors; 370,000 tested, 0.028% active; active = well fitted inhibition curve with a large enough effect in the polarisation, with a control signal flat; inconclusive = small, poorly fitted or top-dose-only effect, or effect the other way, or a change in a side signal; inactive = no such curve, though single readings can be large or run the other way; the % refers to the polarisation;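 also: polarization taken with two DNA probes labelled with fluorescein and Texas red; potency is read from the fitted curve at half-maximal effect; % of control where 0% means no effect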
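His-tagged ERG Ets domain (1 uM in the protein solution; 300mM KCl, 50mM Tris-HCl, 1mM EDTA, 1mM DTT, pH 7.5) received compound, then a probe mix of 5 nM fluorescein-DNA and 100nM Texas-615-DNA. Fluorescence polarization was read for both dyes.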
Nrf2 ARE act = activates Nrf2 signaling. AREc32 ARE-luciferase reporter (MCF7-derived line), luminescence, 24 h. Potency, µM (top dose mostly 46.1 µM), without a hit: at the top dose activation, most hits filed as activators. 410,000 tested, 0.31% active; also: potency is read from the fitted curve at half-maximal effect; % of control where 0% means no effect; nearly all actives have a fitted effect of over 65% in size
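Cells of the AREc32 ARE-luciferase line are plated in OPTI-MEM containing 5% FBS and left overnight at 37 deg C. Compounds are pinned in, incubation continues 24 hr, and firefly luciferase signal is then measured.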
ALOX12 inh = blocks human arachidonate 12S-lipoxygenase | Potency, µM (titrated, usually from 108 µM), inactives show at the top dose activity change, negative = inhibition, hits mostly inhibitors | P18054 | AID 1671190 | 580,000 tested, 1.1% active | purified 12hLO, xylenol orange hydroperoxide absorbance; also: potency is read from the fitted curve at half-maximal effect; % is scaled to controls: 0 for no effect and ±100 for the full control effect
Target sequence (P18054 whole entry, looked up): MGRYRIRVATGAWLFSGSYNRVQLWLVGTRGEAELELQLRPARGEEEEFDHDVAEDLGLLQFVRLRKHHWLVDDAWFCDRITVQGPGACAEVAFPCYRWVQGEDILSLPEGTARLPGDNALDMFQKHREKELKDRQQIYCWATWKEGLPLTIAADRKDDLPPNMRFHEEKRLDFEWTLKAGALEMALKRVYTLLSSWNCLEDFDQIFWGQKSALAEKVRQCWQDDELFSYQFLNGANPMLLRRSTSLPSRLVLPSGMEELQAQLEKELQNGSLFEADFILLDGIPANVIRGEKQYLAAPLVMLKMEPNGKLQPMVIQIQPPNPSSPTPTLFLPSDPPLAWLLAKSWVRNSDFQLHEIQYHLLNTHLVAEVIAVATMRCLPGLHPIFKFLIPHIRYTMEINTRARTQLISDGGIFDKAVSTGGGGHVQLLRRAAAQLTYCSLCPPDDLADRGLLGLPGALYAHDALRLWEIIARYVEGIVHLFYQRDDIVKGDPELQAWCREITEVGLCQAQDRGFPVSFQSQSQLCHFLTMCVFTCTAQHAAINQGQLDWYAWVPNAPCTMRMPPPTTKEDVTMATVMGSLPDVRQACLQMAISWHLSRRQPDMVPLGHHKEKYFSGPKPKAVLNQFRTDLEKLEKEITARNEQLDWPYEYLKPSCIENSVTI
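Hydroperoxide product was detected by ferrous iron/xylenol orange as the 573 to 405 nm absorbance ratio. Arachidonic acid at 40 uM (final) was turned over for 30 min at room temperature by 150 nM human 12hLO, pH 7.0 Hepes buffer, after 15 min compound preincubation.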
An asterisk follows results filed as active; ? = inconclusive; / = no result shown; [ ] = another dose, or the depositor's remark. Unless noted, calls follow the shape of the dose curve; as a rule, active = well fitted curve in the direction sought with a large enough effect; inconclusive = small, poorly fitted or top-dose-only effect, or another doubt; inactive = no such curve, though single readings can be large; an effect the other way counts as inactive or inconclusive.

SMILES	A549 viability	LDHA block	Nrf2 inh	ERG-DNA inh	Nrf2 ARE act	ALOX12 inh
O=C(O)CCn1c(=O)cc(C(F)(F)F)c2cn(C3CCCC3)nc21	/	1	/	/	/	-22%
CCOC(=O)c1c(C)nc2sc3c(=O)n(-c4ccc(C(C)=O)cc4)cnc3c2c1-c1ccc(Cl)cc1	-19%	-8	23µM*	-4%	-1%	437%
COc1ccc2cc3cc(C(=O)NCc4ccco4)oc3nc2c1	-25%	-4	5.2µM*	3%	4%	-6%
CCCCN	/	/	/	/	/	3%
COC(=O)C1=C(C(=O)OC)[C@]2([C@H]3CCCCN[C@@H](Cc4ccccc4)C(=O)N3Cc3ccccc3)C=C[C@H]1O2	-5%	-7	23µM*	-8%	0%	-7%
CCN1CCN(c2nc3ccccc3nc2C(C#N)S(=O)(=O)c2ccc(OC)cc2)CC1 (stereo not given)	/	7	/	/	/	18µM*
COc1cc(O)c(CC=C(C)C)c(O)c1C(=O)CCc1ccc(O)cc1	?	0	26µM*	8%	-1%	?
CC(C)(C)c1nn(-c2ccccc2)c2[nH]c(=O)c(CNCc3ccc4c(c3)OCO4)cc12	8%	-9	?	/	14%	11%
COc1ccc(OCCSC2=NCC(C)(C)CN2)cc1	/	6	/	/	/	35µM*
Clc1cccc(Cc2c(-c3ccco3)nc3ccc(Br)cn23)c1	/	-4	/	/	?	11µM*
COC(=O)COc1cccc(N)c1	/	8	/	/	/	13µM*
CC(C)Oc1ccc(CN=C(N)N=C(N)N)cc1Cl	-17%	-5	15µM*	3%	0%	1%
Cn1cc(S(=O)(=O)c2ccc(Cl)cc2)c(=O)c2cc(F)c(N3CCCCCC3)cc21	-23%	-1	16µM*	-8%	0%	-22%
O=[N+]([O-])c1ccc(N2CCN(Cc3cccc([N+](=O)[O-])c3)CC2)cc1	?	-8	21µM*	-7%	1%[9.22 µM]	-5%
O=C(Nc1ccc(Cc2ccc(NC(=O)Nc3cccnc3)cc2)cc1)Nc1cccnc1	/	-4	/	/	5%	22%
CCCOc1ccc2c(=O)c(-c3cc(C(=O)OC)oc3C)c(C)oc2c1	-6%	-1	16µM*	0%	0%	?
CNc1oc(-c2ccc(F)cc2)nc1S(=O)(=O)c1ccccc1	1%	-3	-29%	2%	0%	-26%
COc1ccc(-c2noc(CCCC(=O)NC3CCCC3)n2)cc1	?	-2	12µM*	8%	-1%	-9%
S=c1[nH]nc(-c2cc(-c3ccccc3)n[nH]2)n1/N=C/c1ccc(Cl)c(Cl)c1	-5%	-42*	-9%	3%	3%	?
CC(C)COc1ccc(-c2nn(-c3ccccc3)cc2/C=C2/SC(=S)N(CC(=O)O)C2=O)cc1	-10%	-2	-3%	-3%	-1%	45µM*
Cc1nn(-c2ccccc2)c(C)c1/C=N/NC(=O)c1cc(-c2ccc(Cl)s2)[nH]n1	-8%	-5	10µM*	8%	0%	-2%
CCCNS(=O)(=O)c1ccc(CCC(=O)Nc2cc(Cl)ccc2Oc2ccccc2)cc1	?	-1	16µM*	-2%	3%	0%
O=C(NCc1cccnc1)c1ccc(COc2ccc(Cl)cc2)cc1	-7%	3	23µM*	-9%	3%	-4%
CN(C)c1ccc(C2/C(=C(/O)c3ccc(Br)cc3)C(=O)C(=O)N2C)cc1 (stereo not given)	1%	1	-7%	0%	0%	5.6µM*
O=C(Cc1cccs1)N(Cc1ccncc1)C1CC1	/	-1	/	/	/	-24%
SMILES	A549 viability	LDHA block	Nrf2 inh	ERG-DNA inh	Nrf2 ARE act	ALOX12 inh
CC(Sc1nnc(-c2c[nH]c3ccccc23)o1)C(=O)NC(=O)NC1CCCCC1 (stereo not given)	/	1	/	/	/	?
CN1CC(=O)N(c2ccccc2)Cc2c1ncnc2N1CCc2ccccc2C1	/	/	/	/	/	32µM*
O=C(NCC(=O)N1CCN(S(=O)(=O)c2ccc3c(c2)OCCO3)CC1)c1ccccc1F	1%	0	-11%	11%	0%	0%
N#CC(=C1C=C(Br)C(=NO)C=C1Cl)c1cccc2ccccc12	/	1	/	/	22%	?
Cc1ccc2c(c1)N(C(=O)Cn1c(=O)n(CC(=O)N3CCCCC3)c(=O)c3sccc31)CCO2	/	-1	/	/	/	9%
Oc1ccccc1C=Nc1ccc(Cl)c(C(F)(F)F)c1	/	3	/	/	/	-13%
Cc1cc(C(=O)c2ccccc2)cc(C)c1O	1%	-1	16%	6%	0%	-7%
CC(C)CCn1c(SCC(=O)Nc2ccccc2)nc2c1c(=O)[nH]c(=O)n2C	/	3	/	/	/	-15%
O=C(CSc1nnc2ccc(-c3ccncc3)nn12)N1CCCc2ccccc21	/	2	/	/	/	-20%
COc1ccc(C/C(N)=N/OC(C)=O)cc1OC	1%	-1	14%	-4%	-1%	19%
COc1ccc(-c2cc(C[C@H]3CNCC[C@H]3CC(=O)N3CCN(c4ccccc4OC)CC3)no2)cc1	/	/	/	/	/	28µM*
O=[S+]1([O-])NC2(CCN(CC3CC3)C2)CNc2ccccc21 (stereo not given)	/	/	/	/	/	38%[176 µM]
O=C(CC1CCCC1)N1CCN(S(=O)(=O)c2ccccc2)CC1	1%	0	-5%	-6%	0%	12%
Cc1ccc(-n2nc3c(c2NC(=O)CC(C)C)CS(=O)C3)cc1 (stereo not given)	-2%	-1	10%	-7%	0%	40µM*

Screening data as filed in PubChem.
